# Methyltransferases = Primary Screen for Target Class Profiling of Small Molecule Inhibitors of Methyltransferases | purified enzyme, MTase-Glo SAH luminescence; stronger effect = lower value | calls only at 40 µM | 3.9% of 25,000 active | AID 1745853, 2022; call rule not given here
#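 Each enzyme was reacted with SAM and its substrate, with compounds tested once at 40 uM; SAH formed was read by MTase-Glo luminescence.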
# MTase-Glo counter = Counterscreen for Target Class Profiling of Small Molecule Inhibitors of Methyltransferases; shares compounds with Methyltransferases; MTase-Glo coupled enzymes, SAH conversion luminescence, no MTase; Potency, µM (doses to about 57.3 µM), usual class: inhibitors; 6% of 180 active; active = well fitted inhibition curve with a large enough effect
# Hits are given with their value; n = inactive; + = active, no number. This excerpt belongs to a sample that is enriched for hits.
SMILES,Methyltransferases,others
CC1(C)[C@H]2CC[C@@H](CNC(=O)c3ccc4ccccc4n3)[C@@H]1C2,n,
O=C(CCc1nnc2n(Cc3ccc(F)cc3)c(=O)c3ccccc3n12)NCCc1ccc(Cl)cc1,n,
CCOc1ccc(N2C(=O)c3cc(-c4cccs4)nn3CC2(C)C(=O)NC2CCCCC2)cc1 (stereo not given),n,
C[S+](=O)([O-])N1CCC(Cn2ccc3c(N4CCOCC4)nc(-c4cccc5[nH]ncc45)cc32)CC1,+,MTase-Glo counter=n
Oc1ccc(NCCN2CCCC2)cc1,+,MTase-Glo counter=n
CN(CCCOc1ccc(Cc2ccccc2)cc1)CCC(=O)O,n,
COc1ccc(CCN2C(=O)c3cc4sccc4n3CC2(C)C(=O)NC2CCCCC2)cc1OC (stereo not given),n,
c1ccc(-c2cc3c(cn2)NCCN(CC2CC2)C3)cc1,+,MTase-Glo counter=n
O=C(O[C@@H]1O[C@H](CO)[C@@H](O)[C@H](O)[C@H]1O)c1ccccc1,n,
COc1cccc(CN2CCCC3(CNc4ccccc4[S+](=O)([O-])N3)C2)c1 (stereo not given),+,MTase-Glo counter=n
CCOc1c(CN(C)C(=O)Cn2cccc(OC)c2=O)cccc1OC,+,MTase-Glo counter=n
O=C(CSc1nnc2n(Cc3ccccc3)c(=O)c3ccccc3n12)NC1CCCCC1,n,
CCCn1c(=O)c2ccc(C(=O)NCC(C)C)cc2n2c(SCC(=O)Nc3ccc(F)cc3)nnc12,n,
CC1=C2C[C@@]3(C)C(CCC[C@@H]3C)C(O)C2OC1=O (stereo not given in full),n,
COc1ccc2cc3n(c2c1)CC(C)(C(=O)NC1CCCC1)N(c1ccccc1C)C3=O (stereo not given),n,
Cn1nc(C2CCCNC2)c2c(C(=O)NC3CC3)cc(C3CC3)nc21 (stereo not given),n,
CC1(C(=O)NC2CCCCCC2)Cn2c(nc3ccccc32)C(=O)N1Cc1ccccc1 (stereo not given),n,
CCCN1C(=O)c2c(C(=O)NCc3ccc(OC(C)C)cc3)ncn2CC1(C)C(=O)NCc1ccc(F)cc1 (stereo not given),n,
COc1ccc(OC)c(S(=O)(=O)N2CCC(n3c(C)cnc3C3CC3)CC2)c1,n,
CCOC(=O)c1cc2n(n1)CC(C)(C(=O)NC1CCCCCC1)N(c1ccc(C)c(C)c1)C2=O (stereo not given),n,
Cc1ccc(Nc2nc(C)cc3nn(CC(=O)Nc4ccc5c(c4)OCO5)c(=O)n23)cc1,n,
C[C@H]1[C@H](C)CC[C@]2(C(=O)O)CC[C@]3(C)C(=CC[C@@H]4[C@@]5(C)C[C@@H](O)[C@H](O)[C@@](C)(CO)[C@@H]5CC[C@]43C)[C@H]12,n,
COC(=O)C(Cc1c[nH]c2ccccc12)NC(=O)c1ccc(Br)cc1 (stereo not given),n,
CCCSCCCNC(=O)c1cc2n(n1)CC(C)(C(=O)NC1CCCCC1)N(C)C2=O (stereo not given),n,
COc1ccc(-c2cc3n(n2)CC(C)(C(=O)NCc2ccccc2OC)N(c2cccc(Cl)c2C)C3=O)cc1 (stereo not given),n,
SMILES,Methyltransferases,others
CCNc1ncc(CN2CCN(c3ccncc3)CC2)cn1,+,MTase-Glo counter=n
CCC(C)NC(=O)c1ccc2c(=O)n(CC(C)C)c3nn(CC(=O)NCc4ccc(C)cc4)c(=O)n3c2c1 (stereo not given),n,
Cc1ccc(C)c(N2C(=O)c3cc4ccccc4n3CC2(C)C(=O)NC2CCCC2)c1 (stereo not given),n,
Cc1ccc(Cn2c(=O)c3ccccc3n3c(-c4ccc(F)cc4)nnc23)cc1,n,
Cc1ccc(NC(=O)N2CCCN(CCn3nc4n(c3=O)CCCC4)CC2)cc1F,n,
Cc1ccc(CNC(=O)C2(C)Cn3nc(C(=O)NCc4cccs4)cc3C(=O)N2C)cc1 (stereo not given),n,
Cn1c(=O)c2ccc(C(=O)NC3CCCCC3)cc2n2c(SCC(=O)NCc3ccccc3)nnc12,n,
CCn1cc(CN2CCCC23CCN(c2cc(C)nc4ccccc24)CC3)c(C)n1,+,MTase-Glo counter=n
COc1ccc(Cl)cc1S(=O)(=O)NC1COc2c(cccc2OC)C1 (stereo not given),n,
COc1cccc(CNC(=O)c2cc3n(n2)CC(C)(C(=O)NCc2ccc(C)cc2)N(C)C3=O)c1 (stereo not given),n,
CCC(C)NC(=O)c1ccc2c(=O)n(C)c3nn(Cc4ccc(C)cc4)c(=O)n3c2c1 (stereo not given),n,
C=C(C)C(=O)O[C@H]1/C(C=O)=C\CC/C(CO)=C/[C@H]2OC(=O)C(=C)[C@@H]2[C@@H]1OC,n,
O=C(/C=C/c1ccc(O)c(O)c1)OCc1ccccc1O[C@@H]1O[C@H](CO)[C@@H](O)[C@H](O)[C@H]1O,n,
CN(C)CCOC(c1ccccc1)c1ccccc1,n,
O=C(NCCc1ccccc1)c1ccc2c(=O)nc3c(-c4cccc(F)c4)n[nH]n3c2c1,n,
Cc1noc(C)c1[S+](=O)([O-])N1CCn2c(nn(-c3ccc(C(F)(F)F)cc3)c2=O)C1,+,MTase-Glo counter=n
CC1(C(=O)NC2CCCCCC2)Cn2c(c(-n3cccc3)c3cc(F)ccc32)C(=O)N1Cc1cccc(F)c1 (stereo not given),n,
NS(=O)(=O)c1ccc(-n2nc(C(F)(F)F)cc2-c2ccc(Cl)cc2)cc1,n,

# Source: PubChem (National Center for Advancing Translational Sciences (NCATS))
